KB-3-1 cytotox: qHTS assay for MDR1-selective chemotherapeutics: Primary screen using the parental adenocarcinoma cell KB-3-1; KB-3-1 viability, CellTiter-Glo ATP luminescence, 72 h; Potency, µM (series often up to 46.1 µM), actives largely listed as cytotoxic; hit rate 1.4% among 400,000; AID 1347075, 2019; also: nearly all actives have a fitted effect of over 60% in size
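Cytotoxicity in the drug-sensitive parental line KB-3-1 was scored as loss of CellTiter-Glo luminescence following 72 h incubation with compound. Values come from curve fitting of normalized concentration-response data.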
TDP1 cell noCPT: qHTS for Inhibitors of human tyrosyl-DNA phosphodiesterase 1 (TDP1): qHTS in cells in absence of CPT; DT40 Tdp1-/- hTDP1 cells, no CPT, ATP luminescence, 48 h; Potency, µM (titrated, usually from 46.2 µM), without a hit: at the top dose activity change, negative = growth inhibition, hits mostly inhibitors; hit rate 15% among 420,000; AID 686978, 2013; also: nearly all actives have a fitted effect of over 55% in size
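Chicken DT40 Tdp1-/- cells stably complemented with human TDP1 were seeded at 400 cells/well with DMSO in place of 20 nM camptothecin. After compound pinning, cells grew at least 48 hr at 37 °C; viability read by CellTiter-Glo luminescence.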
KB-V1 cytotox: qHTS assay for MDR1-selective chemotherapeutics: Primary screen using the drug-selected MDR subline cells KB-V1; Potency, µM (doses to about 46.1 µM), most hits filed as cytotoxic; hit rate 3.4% among 400,000; KB-V1 MDR cells viability, CellTiter-Glo, 72 h; AID 1347076, 2019; also: nearly all actives have a fitted effect of over 60% in size
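qHTS viability screen in drug-selected KB-V1 MDR cells: 72 h compound treatment at 37 degrees C, ATP luminescence end point.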
TDP1 cell CPT: qHTS for Inhibitors of human tyrosyl-DNA phosphodiesterase 1 (TDP1): qHTS in cells in presence of CPT; hit rate 12% among 420,000; Potency, µM (series often up to 46.2 µM), for inactives: at the top dose activity change, negative = growth inhibition, actives largely listed as inhibitors; AID 686979, 2013; chicken DT40 Tdp1-/-;hTDP1 cells + 20 nM CPT, ATP luminescence, 48 h; also: nearly all actives have a fitted effect of over 55% in size
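Chicken DT40 Tdp1-/- cells complemented with human TDP1, 400 cells/well, exposed to compounds plus 20 nM camptothecin for at least 48 h at 37 C; viability read as ATP content by CellTiter-Glo luminescence.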
HT1080 IDH1KD tx: qHTS for induction of synthetic lethality in tumor cells producing 2HG: qHTS for the HT-1080-IDH1KD cell line | HT-1080 IDH1 knockdown viability, ATP luminescence, 48 h | Potency, µM (top dose mostly 46.1 µM), for inactives: at the top dose activity, negative = toxicity, usual class: cytotoxic | hit rate 2% among 360,000 | AID 686971, 2013;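 also: 0% = DMSO wells and -100% = cell-free medium wells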
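Assay cells: HT-1080 with IDH1 knockdown, 750 per well, RPMI/5% FBS. Exposure: 48 h at 37 °C following 2 h pre-incubation. Read: CellTiter-Glo luminescence; fitted concentration-response, curve class assigned.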
HT1080-NT tox: qHTS for induction of synthetic lethality in tumor cells producing 2HG: qHTS for the HT-1080-NT fibrosarcoma cell line; HT-1080-NT fibrosarcoma viability, CellTiter-Glo ATP luminescence, 48 h; Potency, µM (series often up to 46.1 µM), for inactives: top-dose activity, negative = less viability, usual class: cytotoxic; hit rate 1.6% among 360,000;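 also: NT is the 2HG producing partner of a matched IDH1 knockdown line; 0% = DMSO-treated cells and -100% = media-only wells without cells; nearly all actives have a fitted effect of over 55% in size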
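Fibrosarcoma NT cells, 750 per well in 5% FBS RPMI, were exposed to compound for 48 hours. Viability: CellTiter-Glo luminescence.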
The depositor's hits bear a star; i = inactive; u = inconclusive; x = no result shown; [ ] = another dose, or the depositor's remark. Only some compounds are listed: those with a hit (about 19% of all), similar ones and a draw of the others. Calls follow the shape of the dose curve; as a rule, active = well fitted curve in the direction sought with a large enough effect; inconclusive = small, poorly fitted or top-dose-only effect, or another doubt; inactive = no such curve, though single readings can be large; an effect the other way counts as inactive or inconclusive. Unless noted, % is scaled to controls: 0 for no effect and ±100 for the full control effect; potency is read from the fitted curve at half-maximal effect.

SMILES | KB-3-1 cytotox | TDP1 cell noCPT | KB-V1 cytotox | TDP1 cell CPT | HT1080 IDH1KD tx | HT1080-NT tox
O=S(=O)(/N=C(/Sc1ccccc1)c1ccccc1)c1ccccc1 | i | 14.6µM* | i | 8.2µM* | -9.4% | 1.8%
C#CCN1C(=O)S/C(=C/c2cc(C)n(CC)c2C)C1=O | i | 20.6µM* | i | u | -0.2% | -1.6%
O=C(CCC1N=C2c3ccccc3N=C(SCC(=O)Nc3ccccc3F)N2C1=O)NCc1ccccc1 (configuration not stated) | i | u | u | u | x | x
CCc1nc(NCc2ccc3c(c2)OCO3)c2oc3ccccc3c2n1 | u | 18.4µM* | 16.4µM* | 13µM* | -12.3% | -6.7%
COc1ccc(NC(=O)C2CCCC2)cn1 | i | -1.7% | i | 12.7% | 13.8% | 22.8%
CC(/C=C/c1ccc(C)o1)=C\C(=O)O | i | 18.4µM* | i | 11.6µM* | -3.7% | 4.7%
Cc1ccc(NC(=O)C2CCCN2C(=O)Oc2ccccc2)cc1C (configuration not stated) | i | 0.6% | 14.6µM* | -1.3% | -3.5% | -1.1%
COc1ccccc1C1CC(c2ccc(C)cc2)Nc2ncnn21 (configuration not stated) | i | 18.4µM* | i | u | 6.0% | 0.2%
Cc1cccc(N2CCN(C(=O)Cn3ccc4ccccc4c3=O)CC2)c1C | i | u | i | 12.6µM* | u | -14.9%
Cc1ccc(OCC(=O)Nc2ccc3nc(SCC(=O)N4CCCC4)sc3c2)cc1 | x | 20.6µM* | x | u | x | x
C=CCn1c(C)cc(/C([O-])=C(/C(=S)Nc2ccc(OC(F)F)cc2)[n+]2ccc(N(C)C)cc2)c1C | i | 18.4µM* | i | 25.9µM* | -8.1% | -2.3%
COc1ccc(NC(=O)N(Cc2cc3ccc(OC)cc3[nH]c2=O)CC2CCCO2)cc1 (configuration not stated) | u | 13µM* | u | 18.4µM* | u | u
COc1cc(O)c(C(CCN2CCCCC2)c2cc(OC)c(OC)c(OC)c2)c(OC)c1 (configuration not stated) | i | -23.9% | i | u | -8.8% | 0.3%
CC1(C)CC(=O)C=C(c2n[nH]nc2-c2ccccc2)C1 | i | -26.9% | i | -6.5% | 10.9% | 1.3%
CCOC(=O)C1=C(CN2CC(C)CC(C)C2)NC(=O)NC1c1ccc2c(c1)OCO2 (configuration not stated) | i | 25.9µM* | 18.4µM* | u | -3.9% | -27.3%
COc1ccc(NC(=O)c2cc(-c3ccc(F)cc3OC)n[nH]2)c(OC)c1 | i | 14.6µM* | u | 16.4µM* | -10.8% | -12.8%
COc1ccccc1-c1cc(NC(C)=O)c2ncc(-c3ccccc3)n2c1 | i | 9.2µM* | u | 20.6µM* | u | 23.1µM*
C=CCOc1ccc(/C=N/O)cc1Cl | 11.6µM* | -21.8% | i | 1.3% | 10.9% | 5.2%
CCCOc1cccc(C2c3c(oc4ccc(F)cc4c3=O)C(=O)N2c2nc(C)c(C(C)=O)s2)c1 (configuration not stated) | i | 14.6µM* | i | 13µM* | x | x
COc1ccc(N(C)S(=O)(=O)c2ccc(Cl)c(C(=O)NCCc3ccc(Cl)cc3)c2)cc1 | u | 11.6µM* | u | 9.2µM* | -12.9% | 1.7%
O=c1c2cccnc2n(Cc2ccc(Cl)cc2)c(=O)n1Cc1ccc(F)cc1 | i | 8.2µM* | u | u | x | x
O=C1c2cc(Cl)ccc2-c2c(O)cc(Cl)cc21 | u | 14.6µM* | u | u | 23.1µM* | 9.2µM*
C[C@@H]1CN([C@H](C)CO)C(=O)CCCn2nncc2CO[C@H]1CN(C)C | i | 0.6% | i | 2.5% | 4.2% | 0.9%
Nc1nn(-c2ccccc2)c(N)c1N=Nc1ccccc1 | u | 4.61µM* | 5.8µM* | 4.11µM* | 16.4µM* | u
Cc1ccnc2c(N)cccc12 | u | 12.6µM* | i | u | x | x
SMILES | KB-3-1 cytotox | TDP1 cell noCPT | KB-V1 cytotox | TDP1 cell CPT | HT1080 IDH1KD tx | HT1080-NT tox
COc1ccc(-c2c3c(nc4sc(C(=O)Nc5ccccc5)c(N)c24)CCC3)cc1 | i | u | u | -9.8% | 2.9% | -0.5%
CCOC(=O)c1[nH]c2ccccc2c1N=CN(C)C | i | 2.2% | i | 1.4% | 0.7% | -2.1%
O=C(c1cccc(S(=O)(=O)NCCOc2ccccc2)c1)N1CCN(c2ncccn2)CC1 | i | 23.1µM* | u | 25.9µM* | -20.9% | -18.4%
COc1ccc(-c2csc(NC3OC(=O)c4c3ccc(OC)c4OC)n2)cc1OC (configuration not stated) | i | 14.6µM* | i | 9.2µM* | 2.59µM* | 2.06µM*
OC(Cc1cccnc1)c1ccccc1 (configuration not stated) | i | 1.6% | i | -2.0% | 27.0% | 11.7%
Cc1nc2cnc(Oc3cccc(Cl)c3)nc2n(CCC#N)c1=O | x | u | x | 1.4% | x | x
Cn1nc([N+](=O)[O-])c(C(C#N)c2ccccn2)c(Cl)c1=O (configuration not stated) | i | 3.66µM* | i | 5.17µM* | u | -29.6%
CCOc1ccc(C(C(=O)NCC2CCCO2)N(CCc2cccc(C)c2)C(=O)c2snc(C(N)=O)c2N)cc1 (configuration not stated) | u | u | 20.6µM* | u | u | u
Cc1ccc(N2CCN(C(=O)c3ccc(Nc4nc5ccccc5n5nnnc45)cc3)CC2)c(C)c1 | i | -12.8% | i | -5.9% | x | x
CC(=O)c1ccc2c(c1)Cc1cc(C(C)=O)ccc1-2 | i | -19.7% | u | -13.4% | 1.0% | 2.9%
COc1ccc(-c2onc(C)c2C)cc1S(=O)(=O)NCCc1ccco1 | u | -28.4% | i | u | u | u
Cc1sc2nc3c(SC(C)C(=O)O)cc(C(=O)c4ccccc4O)cn3c(=O)c2c1C (configuration not stated) | i | 1.8% | i | -3.2% | 3.6% | 0.8%
CC(Nc1ccc(-c2nc(-c3ccncc3)no2)cc1[N+](=O)[O-])c1ccccc1 (configuration not stated) | i | -21.3% | i | -17.8% | x | x
Fc1ccc(-c2nn(-c3ccc(Cl)cc3)c3c2cnc2ccc(F)cc23)cc1 | i | -3.9% | i | 3.0% | x | x
Cc1ccc(C)c(N2CCN(CCCNC(=O)Cn3c(-c4cccs4)cc4ccccc43)CC2)c1 | i | 2.91µM* | i | 5.17µM* | x | x
O=C(c1ccc(S(=O)(=O)N2CCCCC2)cc1)N1CCc2ccccc2C1 | i | u | u | u | -9.0% | -8.6%
Cc1ccc(S(=O)(=O)Nc2ccccc2O)cc1 | i | -18.8% | i | 2.3% | 7.6% | -0.5%

Assay outcomes (PubChem)
